The values that follow come from PubChem BioAssay (NCI).

A short description of assay [1]: NCI Yeast Anticancer Drug Screen. Data for the rad50 strain (AID 155).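 Note: 0% = growth of vehicle-only cultures of the same strain.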 To be noted: S. cerevisiae rad50 strain growth inhibition, active compounds read high. The method, boiled down:
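Genetically altered yeast (DNA repair pathway); compound treatment; growth inhibition vs vehicle ctrl.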

The nature of assay [2]: NCI Yeast Anticancer Drug Screen. Data for the mec2-1 strain (AID 157). The note with it: S. cerevisiae mec2-1 strain, active compounds read high. The gist of the method:
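Using mec2-1 yeast: add compound, measure growth, express inhibition versus vehicle-treated cultures.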

Assay [3] is described as follows: NCI Yeast Anticancer Drug Screen. Data for the sgs1 mgt1 strain (AID 161).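 Note: 0% = growth of cultures given vehicle only.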 The note with it: S. cerevisiae sgs1 mgt1 strain, active compounds read high. The method, boiled down: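 Percent growth inhibition was derived by comparing compound-exposed mutant yeast with vehicle-exposed cultures. The strain carries alterations in DNA damage repair.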
Assay [4] is described as follows: NCI Yeast Anticancer Drug Screen. Data for the cln2 rad14 strain (AID 165).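 Note: 0% = growth equal to vehicle treated cultures.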 To be noted: S. cerevisiae cln2 rad14 strain, active compounds read high. The method, boiled down:
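Yeast strain cln2 rad14, bearing defects in cell cycle control and DNA repair, serves as the test system; values reflect growth inhibition compared with vehicle.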

A short description of assay [5]: NCI Yeast Anticancer Drug Screen. Data for the bub3 strain (AID 167). To be noted: S. cerevisiae bub3 mutant strain, active compounds read high. The method, boiled down: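 Yeast carrying a defined mutation is treated with each compound, and growth is compared with that of vehicle-exposed cells to give inhibition.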
Assay [6] can be described thus: NCI Yeast Anticancer Drug Screen. Data for the mlh1 rad18 strain (AID 175). To be noted: S. cerevisiae mlh1 rad18 strain growth inhibition, active compounds read high. The method, boiled down: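 Steps: expose repair-defective yeast to compound; measure growth; express inhibition against vehicle-treated controls.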
Setting [7] is: at 5.0 µM (retest, dose inferred, filed as 0.5).
The mark [8] stands for this setting: at 50.0 µM (retest, dose inferred, filed as 5.0).

About 79,000 compounds went through this panel and 15% of them were active in at least one assay; those are over-represented in the sample as a whole. A number with no mark means an inactive call. The source made the active and inactive calls. Cut-off read from the data, not from the text of the source: active = growth inhibition above about 70%; inactive = the rest.

Take `CC(C)(C)c1cc(C2c3cc4c(cc3OC(O)(CO)C2C(=O)O)OCO4)cc(C(C)(C)C)c1O` (stereo not given) (tested in a mixture with another compound): the growth inhibition was -23% in assay [1] (setting [7]); 39% in assay [1] (setting [8]); 49.9% in assay [1] (at 50.0 µM); -6% in assay [2] (setting [7]); 61% in assay [2] (setting [8]); 50.1% in assay [2] (at 50.0 µM). Besides, the growth inhibition in assay [3] (setting [7]) was -20%; in assay [3] (setting [8]), 50%; in assay [3] (at 50.0 µM), 37%; in assay [4] (setting [7]), 5%; in assay [4] (setting [8]) it was 68%; in assay [4] (at 50.0 µM), 72.1% (active). Besides, the growth inhibition in assay [5] (setting [7]) was -10%; in assay [5] (setting [8]) it was 63%; in assay [5] (at 50.0 µM), 55%; in assay [6] (setting [7]), 11%; in assay [6] (setting [8]), 73% (active); in assay [6] (at 50.0 µM) it was 52.6%.
For `Cc1cc(Cl)c(C(C)C)cc1O`, the growth inhibition in assay [1] (setting [7]) was 17%; in assay [1] (setting [8]), 62%; in assay [1] (at 50.0 µM), 53.2%; in assay [2] (setting [7]), -4%; in assay [2] (setting [8]), 61%; in assay [2] (at 50.0 µM), 48.2%. The growth inhibition is 3% in assay [3] (setting [7]); 55% in assay [3] (setting [8]); 48.6% in assay [3] (at 50.0 µM); 2% in assay [4] (setting [7]); 51% in assay [4] (setting [8]); 45% in assay [4] (at 50.0 µM). The growth inhibition is 7% in assay [5] (setting [7]); 55% in assay [5] (setting [8]); 24.4% in assay [5] (at 50.0 µM); 8% in assay [6] (setting [7]); 58% in assay [6] (setting [8]); 63.4% in assay [6] (at 50.0 µM).
Take `CC(=O)CC(=O)OCc1ccccc1`: the growth inhibition in assay [1] (setting [7]) was 12%; in assay [1] (setting [8]) it was 97% (active); in assay [1] (at 50.0 µM) it was 94.5% (active); in assay [2] (setting [7]), 4%; in assay [2] (setting [8]), 98% (active); in assay [2] (at 50.0 µM) it was 97.2% (active). For the same compound, the growth inhibition is 1% in assay [3] (setting [7]); 96% (active) in assay [3] (setting [8]); 98% (active) in assay [3] (at 50.0 µM); 4% in assay [4] (setting [7]); 89% (active) in assay [4] (setting [8]); 87.2% (active) in assay [4] (at 50.0 µM). Moreover, the growth inhibition in assay [5] (setting [7]) was 8%; in assay [5] (setting [8]), 98% (active); in assay [5] (at 50.0 µM) it was 96% (active); in assay [6] (setting [7]), 14%; in assay [6] (setting [8]) it was 98% (active); in assay [6] (at 50.0 µM) it was 97.7% (active).
Turning to `CC(C)(Br)C(=O)/C=C/c1ccc(Cl)cc1`, the growth inhibition was 92% (active) in assay [1] (setting [7]); 100% (active) in assay [1] (setting [8]); 99.5% (active) in assay [1] (at 50.0 µM); 92% (active) in assay [2] (setting [7]); 100% (active) in assay [2] (setting [8]); 99.7% (active) in assay [2] (at 50.0 µM). Also, the growth inhibition in assay [3] (setting [7]) was 94% (active); in assay [3] (setting [8]), 99% (active); in assay [3] (at 50.0 µM) it was 99.6% (active); in assay [4] (setting [7]), 89% (active); in assay [4] (setting [8]), 100% (active); in assay [4] (at 50.0 µM), 99.7% (active). The growth inhibition in assay [5] (setting [7]) is 38%; in assay [5] (setting [8]), 99% (active); in assay [5] (at 50.0 µM), 99.3% (active); in assay [6] (setting [7]), 97% (active); in assay [6] (setting [8]), 100% (active); in assay [6] (at 50.0 µM) it was 99.4% (active).
For the compound `O=C(CC1C=Cc2ccccc2N1C(=O)c1ccccc1)c1ccccc1` (stereo not given), the growth inhibition in assay [1] (setting [7]) was 1%; in assay [1] (setting [8]), 85% (active); in assay [1] (at 50.0 µM), 83% (active); in assay [2] (setting [7]), -4%; in assay [2] (setting [8]), 76% (active); in assay [2] (at 50.0 µM) it was 76.5% (active). In addition, the growth inhibition in assay [3] (setting [7]) is -7%; in assay [3] (setting [8]), 82% (active); in assay [3] (at 50.0 µM), 37.8%; in assay [4] (setting [7]), -17%; in assay [4] (setting [8]) it was 77% (active); in assay [4] (at 50.0 µM), 73% (active). Also, the growth inhibition in assay [5] (setting [7]) is 21%; in assay [5] (setting [8]), 93% (active); in assay [5] (at 50.0 µM), 86% (active); in assay [6] (setting [7]), -2%; in assay [6] (setting [8]) it was 87% (active); in assay [6] (at 50.0 µM) it was 88.5% (active).
In the case of `O=C(OC12CCCCC1CCCC2)c1ccc([N+](=O)[O-])cc1` (stereo not given), the growth inhibition in assay [1] (setting [7]) is 28%; in assay [1] (setting [8]) it was 98% (active); in assay [1] (at 50.0 µM), 98% (active); in assay [2] (setting [7]) it was 29%; in assay [2] (setting [8]) it was 99% (active); in assay [2] (at 50.0 µM), 99.5% (active). Further, the growth inhibition in assay [3] (setting [7]) was 32%; in assay [3] (setting [8]) it was 99% (active); in assay [3] (at 50.0 µM) it was 99.1% (active); in assay [4] (setting [7]), 11%; in assay [4] (setting [8]), 99% (active); in assay [4] (at 50.0 µM), 99.5% (active). The growth inhibition was 33% in assay [5] (setting [7]); 99% (active) in assay [5] (setting [8]); 99.4% (active) in assay [5] (at 50.0 µM); 44% in assay [6] (setting [7]); 98% (active) in assay [6] (setting [8]); 99.2% (active) in assay [6] (at 50.0 µM).
For the compound `CC(C)C(OC(=O)c1ccc(NCC2=CC(=O)C=CC2=O)cc1)C(C)C`, the growth inhibition in assay [1] (setting [7]) was 22%; in assay [1] (setting [8]), 37%; in assay [1] (at 50.0 µM) it was 17%; in assay [2] (setting [7]), 15%; in assay [2] (setting [8]), 40%; in assay [2] (at 50.0 µM), 11.3%. For the same compound, the growth inhibition in assay [3] (setting [7]) was 23%; in assay [3] (setting [8]) it was 53%; in assay [3] (at 50.0 µM) it was 73% (active); in assay [4] (setting [7]) it was 21%; in assay [4] (setting [8]), 32%; in assay [4] (at 50.0 µM) it was 73.8% (active). Besides, the growth inhibition in assay [5] (setting [7]) was 27%; in assay [5] (setting [8]), 61%; in assay [5] (at 50.0 µM) it was 70.5% (active); in assay [6] (setting [7]), 17%; in assay [6] (setting [8]), 44%; in assay [6] (at 50.0 µM) it was -10.4%.
Take `COc1cc2c(cc1O)CCCCC2`: the growth inhibition in assay [1] (setting [7]) is 4%; in assay [1] (setting [8]), 4%; in assay [1] (at 50.0 µM), 41.1%; in assay [2] (setting [7]), 3%; in assay [2] (setting [8]), -2%; in assay [2] (at 50.0 µM), -29.2%. Also, the growth inhibition in assay [3] (setting [7]) was 1%; in assay [3] (setting [8]), 8%; in assay [3] (at 50.0 µM), 6.9%; in assay [4] (setting [7]), -2%; in assay [4] (setting [8]), -7%; in assay [4] (at 50.0 µM) it was 0%. Further, the growth inhibition in assay [5] (setting [7]) is -4%; in assay [5] (setting [8]), 0%; in assay [5] (at 50.0 µM), -7.5%; in assay [6] (setting [7]), -3%; in assay [6] (setting [8]), 3%; in assay [6] (at 50.0 µM), 43%.
As for `Cc1ccc(NC(=S)N(CCC#N)C2CCCCC2)cc1C`, the growth inhibition in assay [1] (setting [7]) was -12%; in assay [1] (setting [8]), -10%; in assay [1] (at 50.0 µM) it was 21.9%; in assay [2] (setting [7]), -22%; in assay [2] (setting [8]) it was -21%; in assay [2] (at 50.0 µM), -7.55%. Besides, the growth inhibition in assay [3] (setting [7]) was -6%; in assay [3] (setting [8]), 10%; in assay [3] (at 50.0 µM) it was 10.3%; in assay [4] (setting [7]), -2%; in assay [4] (setting [8]) it was 3%; in assay [4] (at 50.0 µM) it was 0.5%. The growth inhibition is 7% in assay [5] (setting [7]); 7% in assay [5] (setting [8]); 1.85% in assay [5] (at 50.0 µM); -27% in assay [6] (setting [7]); -28% in assay [6] (setting [8]); 14.6% in assay [6] (at 50.0 µM).
For `CCCCCCCCCCCCCCCCn1cc(C(O)CN(C)C)c2ccccc21` (stereo not given), the growth inhibition in assay [1] (setting [7]) is -4%; in assay [1] (setting [8]) it was 98% (active); in assay [1] (at 50.0 µM), 32.2%; in assay [2] (setting [7]) it was -1%; in assay [2] (setting [8]) it was 99% (active); in assay [2] (at 50.0 µM), 99.1% (active). Further, the growth inhibition in assay [3] (setting [7]) is -1%; in assay [3] (setting [8]) it was 98% (active); in assay [3] (at 50.0 µM), 49.5%; in assay [4] (setting [7]) it was -3%; in assay [4] (setting [8]) it was 89% (active); in assay [4] (at 50.0 µM), 98.3% (active). Further, the growth inhibition in assay [5] (setting [7]) was -4%; in assay [5] (setting [8]), 98% (active); in assay [5] (at 50.0 µM), 39.6%; in assay [6] (setting [7]) it was -2%; in assay [6] (setting [8]) it was 98% (active); in assay [6] (at 50.0 µM) it was 94.9% (active).
